# Over roughly 33,000 sequences, “E-score (-0.5 to 0.5)” has its median near -0.054; the highest 2% begin near 0.39. Only a selection was taken, and the highest values are over-represented in it overall.
# Molecular target: Ylr278c (UniProt Q05854)
# Assay: PBM E-score (8-mer binding enrichment) (E-score (-0.5 to 0.5)); higher = stronger / more preferred TF binding
# Settings: protein concentration: 200 nM; construct: GST-DNA-binding domain
# Protocol: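 Universal 'all 10-mer' protein binding microarrays (Agilent AMADID 015681) probed with GST-tagged S. cerevisiae TFs (full-length or DBD) made by in vitro transcription/translation (PURExpress), about 100-200 nM. Bound TF was detected with fluorescent anti-GST. Each ungapped 8-mer (which stands for itself and its reverse complement) is scored by the PBM enrichment score (E-score), a modified Wilcoxon-Mann-Whitney statistic from -0.5 to +0.5, computed with the Universal PBM Analysis Suite. Scale: above 0.35 generally sequence-specific binding.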
# Sequence of UniProt Q05854 (Q05854 whole entry): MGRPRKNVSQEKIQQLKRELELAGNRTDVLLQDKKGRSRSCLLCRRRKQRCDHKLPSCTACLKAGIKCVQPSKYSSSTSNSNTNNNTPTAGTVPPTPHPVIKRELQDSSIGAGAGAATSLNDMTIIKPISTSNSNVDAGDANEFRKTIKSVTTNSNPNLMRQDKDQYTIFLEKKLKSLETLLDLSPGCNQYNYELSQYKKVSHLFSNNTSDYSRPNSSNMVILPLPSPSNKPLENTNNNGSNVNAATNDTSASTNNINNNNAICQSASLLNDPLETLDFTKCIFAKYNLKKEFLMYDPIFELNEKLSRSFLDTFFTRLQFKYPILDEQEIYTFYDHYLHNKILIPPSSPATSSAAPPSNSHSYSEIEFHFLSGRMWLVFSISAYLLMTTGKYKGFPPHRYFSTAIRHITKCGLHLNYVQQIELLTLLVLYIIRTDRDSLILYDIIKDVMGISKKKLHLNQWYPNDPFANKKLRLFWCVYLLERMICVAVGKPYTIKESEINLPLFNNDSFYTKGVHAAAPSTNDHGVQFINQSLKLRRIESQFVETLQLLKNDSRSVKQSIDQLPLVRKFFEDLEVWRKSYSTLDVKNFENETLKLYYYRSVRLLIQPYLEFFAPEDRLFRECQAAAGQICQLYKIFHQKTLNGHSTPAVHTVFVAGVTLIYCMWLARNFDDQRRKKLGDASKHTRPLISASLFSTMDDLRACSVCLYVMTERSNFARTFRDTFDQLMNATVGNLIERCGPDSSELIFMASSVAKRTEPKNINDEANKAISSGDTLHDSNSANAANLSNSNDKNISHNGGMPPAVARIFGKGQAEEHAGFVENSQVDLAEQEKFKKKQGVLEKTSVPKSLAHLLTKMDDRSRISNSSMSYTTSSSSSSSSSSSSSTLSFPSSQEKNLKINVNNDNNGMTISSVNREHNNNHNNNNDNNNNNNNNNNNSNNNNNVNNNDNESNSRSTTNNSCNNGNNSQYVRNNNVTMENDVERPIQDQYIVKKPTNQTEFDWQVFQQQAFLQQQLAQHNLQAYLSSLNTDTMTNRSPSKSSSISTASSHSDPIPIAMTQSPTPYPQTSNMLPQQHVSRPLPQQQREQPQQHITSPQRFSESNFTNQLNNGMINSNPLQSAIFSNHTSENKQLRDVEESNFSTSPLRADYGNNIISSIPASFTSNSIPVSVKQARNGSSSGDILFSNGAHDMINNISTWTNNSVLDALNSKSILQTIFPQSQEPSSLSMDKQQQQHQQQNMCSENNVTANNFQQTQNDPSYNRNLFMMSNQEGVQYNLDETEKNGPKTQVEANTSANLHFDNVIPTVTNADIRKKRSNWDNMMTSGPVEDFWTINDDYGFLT
row,Sequence,PBM E-score
1,CGCCGTAG,0.193
2,ATCGGAGA,0.455
3,ATCGGAAT,0.443
4,AACCGCAG,-0.0582
5,AGCCGGTA,0.352
6,CAGGTTCC,0.0369
7,GCCAACGA,-0.181
8,AATCGGAC,0.397
9,GACTCGGA,0.4
10,CACTCCTG,-0.0899
11,CAGGACTG,-0.287
12,ACTCCCCG,0.338
13,ACACCTAG,-0.13
14,GTCAAGAC,-0.133
15,CCGCCGTC,0.218
16,CAGTCCGG,0.367
17,CCCTTAGA,-0.393
18,GCCGGACA,0.447
19,CCCGGATC,0.403
20,ATTCCCCG,0.375
21,GGACTTAC,0.305
22,ATTCCCCC,0.162
23,CCTCGGAA,0.39
24,ATCAAGAC,-0.00757
25,AAGCCCGA,0.27

row,Sequence,PBM E-score
1,ACTGCATC,-0.142
2,ACCCTAAG,-0.173
3,ATCCGGTA,0.294
4,GACCGGAA,0.389
5,GGATCGAA,0.0293
6,GCCCATAC,-0.275
7,CGGACCCC,0.365
8,AGCGGAAC,0.333
9,CGCTTTTA,0.129
10,CCTCGGCA,0.25
11,ATTCGGAC,0.392
12,GAGCCTAC,0.0364
13,GTGGAATA,0.0653
14,AATGAACG,-0.131
15,CATCGGGG,0.314
16,CATCCGAC,0.289
17,AATTCTCC,0.407
18,GAGTCTCC,0.291
19,AAATGCCC,-0.0631
20,CTGCCGGA,0.355
21,GCGGCGCC,0.289
22,AGCCGGGC,0.167
23,ATCTCGGG,0.278
24,CTGCAACC,-0.27
25,CCGTTCCA,0.0158

row,Sequence,PBM E-score
1,TCGGAACA,0.417
2,ATGCGGAA,0.383
3,CTGGCGGC,0.207
4,CTGAGGTC,-0.297
5,CGTGCCAA,-0.0693
6,AGGAGGTC,-0.0814
7,ATTCCCAA,-0.06
8,CCACTGAG,-0.208
9,CACCTAAG,-0.134
10,AAGTCCCT,-0.213
11,AAACTGCC,-0.0969
12,CAATTCCC,0.19
13,ACCCCGGC,0.355
14,CCCGGACG,0.273
15,GCGATGCC,0.0401
16,TATCGGAA,0.413
17,CTGAGATC,-0.196
18,CACTCCGG,0.46
19,GACCGGTA,0.0914
20,GGGCGGAC,0.399
21,CGGCCTTA,0.352
22,CTCGGAAG,0.303
23,CCAGCTCC,0.22
24,TAGTCCCA,-0.284
25,CCGGGACC,0.408

row,Sequence,PBM E-score
1,ATACCGGA,0.405
2,CAAAGGTC,-0.224
3,CAATCGGG,0.219
4,AACCAGGG,-0.155
5,ACACCGGA,0.416
6,ACTGACAG,-0.0502
7,GAAGCTAC,-0.144
8,CAGCTCCA,-0.152
9,CGGAGATC,0.479
10,CTTGGAGA,-0.0088
11,AATTTGGC,-0.131
12,CACCGGTA,0.297
13,ATCCGGAT,0.452
14,CGGATTAA,0.39
15,ATCCGCCA,0.196
16,AGCAATCA,-0.118
17,ACTAGCAA,-0.104
18,AAGTTACT,0.0192
19,CTTCAACC,-0.0749
20,CTGCGAAA,-0.0633
21,CGACGGAC,0.337
22,CAACGCCG,0.318
23,CTGATTTC,-0.0243
24,GCCCGATA,0.0679
25,CTCCGCAG,0.418

row,Sequence,PBM E-score
1,CAGGAGTC,0.055
2,AATCCGAG,0.288
3,CATCGGTA,0.261
4,CGGGGTTC,0.401
5,ATCTCAAC,-0.00641
6,CTCAGGAG,-0.171
7,TAGTAGCA,-0.0836
8,ATCGGCGG,0.42
9,TAGTCGGA,0.414
10,CTGCGGAA,0.214
11,TCCACGGA,0.406
12,CGGCGTTC,0.378
13,CATGCTAG,-0.256
14,CACCGCTG,-0.0372
15,ATCTCGGA,0.406
16,CAAGTCCA,-0.118
17,CATTGAGA,-0.119
18,AATGGGCC,0.0902
19,CGACTCCC,0.0244
20,CAGTAGCG,0.0152
21,CCCCGACC,0.28
22,GCTATCAC,-0.108
23,CTCCGGTA,0.47
24,CGGAGTCA,0.457
25,ATTCCAGA,0.0166

row,Sequence,PBM E-score
1,AAGCCTCC,0.0849
2,AACGGACA,0.321
3,CGCTCTAG,-0.113
4,AGGACATA,-0.278
5,GAGCATTA,-0.111
6,CACACCCA,-0.107
7,GTGTCCGA,0.374
8,ACACCGCT,0.00228
9,GCTGTCTA,-0.154
10,CTCCGACC,0.458
11,GTGACGTA,-0.142
12,GATCGGAC,0.434
13,GGGAACAA,0.0828
14,AACTATCC,0.0243
15,ACGTTCCG,0.289
16,CGATTCCG,0.396
17,CACGGAAG,0.228
18,CCGGAACA,0.442
19,CGTATCAG,0.0563
20,ATCCAGTA,-0.111
21,ACGCCCCG,0.229
22,AGCCGGAT,0.404
23,GGACACAC,0.149
24,ACAGTCAT,-0.24
25,ATCCCCGC,0.393

row,Sequence,PBM E-score
1,ACGAGTCG,-0.159
2,AAGGCCCG,0.128
3,GTACTGCA,-0.0765
4,CCCACGGA,0.359
5,AAATTCCA,0.115
6,TCCGGCAA,0.431
7,ACCGAAGA,0.183
8,ACCAGTAA,0.00819
9,GATCCGAA,0.33
10,CACCGCCC,0.218
11,CGGAATAC,0.423
12,ATCCTGGA,-0.101
13,ATTCGGAA,0.36
14,TTCCGGAA,0.467
15,CTAACAAC,-0.0734
16,CCACCGAA,-0.0526
17,AGACTCCT,-0.224
18,CGCCGCAC,0.222
19,GAAGCGGC,0.125
20,CACGCGGA,0.379
21,CGCCGGAC,0.447
22,TGGACGAA,-0.116
23,CATCCCGA,0.262
24,CCTCGGTA,-0.0307
25,ACCCTAAA,0.099

# Reference: the supplement of paper PMC3334620
